In ChEMBL document CHEMBL3988442, “University of Dundee, Small-Polar-MMV Screening Library” (2021) one finds Percent Effect data, which are given here for ten molecules.

Each structure is given as a SMILES string. For some assays here: Potency and affinity values are given separately.

Common to all, as to set-up: scale not given: direction of the effect not stated beside the values
In test [1] the target is Protein translocase subunit SecA (Escherichia coli (strain K12)) (UniProt P10408). The test can be described thus: Assay to Identify E. coli SecA ATPase Inhibitors. The following applies: 30 µM. The test is classed as functional.
Chain of Protein translocase subunit SecA (Escherichia coli (strain K12)) (P10408 whole entry): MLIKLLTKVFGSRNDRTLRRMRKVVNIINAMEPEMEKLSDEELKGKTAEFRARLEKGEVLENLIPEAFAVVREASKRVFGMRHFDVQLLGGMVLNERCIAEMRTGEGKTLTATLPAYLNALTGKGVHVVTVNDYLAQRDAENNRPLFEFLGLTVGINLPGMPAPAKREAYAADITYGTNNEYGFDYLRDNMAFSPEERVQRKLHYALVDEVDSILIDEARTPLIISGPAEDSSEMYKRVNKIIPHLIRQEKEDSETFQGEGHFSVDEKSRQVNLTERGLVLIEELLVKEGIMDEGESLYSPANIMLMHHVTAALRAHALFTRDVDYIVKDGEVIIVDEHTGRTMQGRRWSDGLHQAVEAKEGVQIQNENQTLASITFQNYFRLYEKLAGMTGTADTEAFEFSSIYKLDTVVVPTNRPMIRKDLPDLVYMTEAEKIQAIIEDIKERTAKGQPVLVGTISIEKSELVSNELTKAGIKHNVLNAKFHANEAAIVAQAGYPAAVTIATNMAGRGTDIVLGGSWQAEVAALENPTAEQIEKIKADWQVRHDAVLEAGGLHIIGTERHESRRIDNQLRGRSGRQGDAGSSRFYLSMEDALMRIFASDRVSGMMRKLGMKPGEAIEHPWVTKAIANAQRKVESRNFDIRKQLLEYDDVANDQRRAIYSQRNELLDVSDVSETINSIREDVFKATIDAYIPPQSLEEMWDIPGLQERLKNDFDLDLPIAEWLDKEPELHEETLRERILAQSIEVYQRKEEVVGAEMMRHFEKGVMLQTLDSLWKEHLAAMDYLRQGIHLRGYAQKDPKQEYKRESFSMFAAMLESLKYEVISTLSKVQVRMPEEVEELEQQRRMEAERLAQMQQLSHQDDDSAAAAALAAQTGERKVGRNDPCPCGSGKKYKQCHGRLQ
For test [2], the target named is T1, Ubiquitin-activating enzyme e1, putative (Leishmania donovani (strain BPK282A1)) (UniProt E9BSI1).
T1 sequence (whole entry): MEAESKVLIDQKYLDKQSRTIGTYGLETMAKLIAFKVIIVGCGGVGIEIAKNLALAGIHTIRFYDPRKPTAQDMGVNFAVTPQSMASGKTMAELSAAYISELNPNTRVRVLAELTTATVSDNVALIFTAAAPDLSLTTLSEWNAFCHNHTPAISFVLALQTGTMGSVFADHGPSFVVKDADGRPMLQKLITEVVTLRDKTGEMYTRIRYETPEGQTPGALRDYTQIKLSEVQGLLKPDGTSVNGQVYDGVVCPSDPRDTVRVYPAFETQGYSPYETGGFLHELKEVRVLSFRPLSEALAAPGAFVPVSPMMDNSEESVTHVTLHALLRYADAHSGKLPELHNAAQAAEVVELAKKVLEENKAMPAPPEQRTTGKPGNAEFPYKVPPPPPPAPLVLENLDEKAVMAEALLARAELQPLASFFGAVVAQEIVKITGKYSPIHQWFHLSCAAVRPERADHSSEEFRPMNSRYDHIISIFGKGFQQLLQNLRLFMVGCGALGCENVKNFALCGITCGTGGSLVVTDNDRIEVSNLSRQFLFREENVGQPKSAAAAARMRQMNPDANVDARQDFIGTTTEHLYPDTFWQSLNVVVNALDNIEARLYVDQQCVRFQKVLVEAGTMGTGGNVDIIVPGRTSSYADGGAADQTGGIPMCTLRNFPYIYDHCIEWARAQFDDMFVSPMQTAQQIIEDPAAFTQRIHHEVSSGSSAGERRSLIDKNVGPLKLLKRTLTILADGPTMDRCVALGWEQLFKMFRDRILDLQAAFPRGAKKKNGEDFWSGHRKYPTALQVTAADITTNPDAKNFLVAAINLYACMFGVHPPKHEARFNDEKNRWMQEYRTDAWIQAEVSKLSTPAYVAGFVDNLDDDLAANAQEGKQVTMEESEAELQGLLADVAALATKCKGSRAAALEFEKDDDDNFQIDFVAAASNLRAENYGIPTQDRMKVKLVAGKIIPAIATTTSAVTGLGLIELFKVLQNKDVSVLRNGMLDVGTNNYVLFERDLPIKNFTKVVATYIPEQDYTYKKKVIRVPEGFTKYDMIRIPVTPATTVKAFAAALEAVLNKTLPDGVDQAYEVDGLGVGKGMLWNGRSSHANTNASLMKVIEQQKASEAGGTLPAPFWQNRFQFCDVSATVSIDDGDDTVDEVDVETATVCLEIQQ
Put plainly: Leishmania donovani Ubiquitin Activating Enzyme (LdE1). The format is functional. The following applies: 30 µM.

Test [3] concerns the target AMP-activated protein kinase, AMPK (Homo sapiens) (UniProt P54646+O43741+P54619+Q9UGJ0+Q9Y478+Q13131+Q9UGI9). Put plainly: AMP-dependent Kinase enzyme assay. An in vitro enzyme assay that detects ADP turnover that is directly proportional to AMPK activity. This uses naive AMPK that is activated during the assay with MK-8722. The test is classed as functional. The following applies: 30 µM.

For test [4], the target named is Sialic acid-binding Ig-like lectin 9 (Homo sapiens) (UniProt Q9Y336). Put plainly: Hs-Siglec9 ALPHAscreen SOP 20170721. The following applies: 10 µM. (In general: Bead proximity is the source of the signal in Alpha formats.)
Chain of Sialic acid-binding Ig-like lectin 9 (Homo sapiens) (Q9Y336 whole entry): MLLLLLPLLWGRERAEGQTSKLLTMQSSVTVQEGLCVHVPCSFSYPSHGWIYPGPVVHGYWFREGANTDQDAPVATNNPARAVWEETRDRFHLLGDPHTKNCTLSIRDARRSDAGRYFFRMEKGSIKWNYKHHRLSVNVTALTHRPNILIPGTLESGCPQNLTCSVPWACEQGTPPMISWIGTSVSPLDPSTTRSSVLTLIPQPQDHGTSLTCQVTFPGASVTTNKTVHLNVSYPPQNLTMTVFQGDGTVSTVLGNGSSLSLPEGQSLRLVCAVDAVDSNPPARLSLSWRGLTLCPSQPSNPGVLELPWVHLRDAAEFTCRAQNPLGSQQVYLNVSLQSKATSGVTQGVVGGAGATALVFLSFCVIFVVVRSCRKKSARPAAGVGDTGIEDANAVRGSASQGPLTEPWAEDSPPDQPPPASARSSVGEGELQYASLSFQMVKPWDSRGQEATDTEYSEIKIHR
A further test relates to Trypanosoma cruzi. Put plainly: Trypanosoma cruzi phosphomannomutase and mannose-1-phosphate guanylyltransferase assay. The test is classed as functional. The following applies: 10 µM.
For test [5], the target named is T2, Arginase-2, mitochondrial (Homo sapiens) (UniProt P78540).
T2 sequence (whole entry): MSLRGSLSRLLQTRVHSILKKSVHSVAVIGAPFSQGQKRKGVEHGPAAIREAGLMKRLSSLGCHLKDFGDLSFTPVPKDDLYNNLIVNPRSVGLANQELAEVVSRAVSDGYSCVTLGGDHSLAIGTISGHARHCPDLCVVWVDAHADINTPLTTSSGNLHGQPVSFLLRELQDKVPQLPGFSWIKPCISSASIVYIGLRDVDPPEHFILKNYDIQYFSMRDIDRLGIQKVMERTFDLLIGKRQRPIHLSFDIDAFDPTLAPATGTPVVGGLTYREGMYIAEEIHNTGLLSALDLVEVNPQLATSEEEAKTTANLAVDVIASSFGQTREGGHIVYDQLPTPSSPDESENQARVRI
Put plainly: in vitro enzyme assay to detect the production of urea directly proportional to the activity of Arginase II. Further: in the data most compounds retested in dose-response had high values. The format is functional. The following applies: 33.3 µM.

Test [6] concerns the target T3, Proteasome subunit beta (Trypanosoma cruzi) (UniProt O96673).
T3 sequence (whole entry): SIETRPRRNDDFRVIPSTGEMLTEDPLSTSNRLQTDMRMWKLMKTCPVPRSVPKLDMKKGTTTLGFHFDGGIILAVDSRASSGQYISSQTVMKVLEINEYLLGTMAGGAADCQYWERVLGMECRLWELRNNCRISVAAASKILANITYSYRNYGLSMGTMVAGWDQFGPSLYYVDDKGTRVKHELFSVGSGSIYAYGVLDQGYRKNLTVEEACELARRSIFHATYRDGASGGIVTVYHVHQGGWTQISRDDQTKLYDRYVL
Put plainly: Trypanosoma cruzi proteasome chymotrypsin-like activity (TcProtChymo) assay. Further: in the data most compounds retested in dose-response had high values. The test is classed as functional. The following applies: 9.37 µM.

For the next test, the species on record is Homo sapiens. The test can be described thus: To identify inhibition of the IFN signalling (Jak-Stat) pathway via expression of an eGFP reporter gene under the control of an IFN-stimulated response element (ISRE) containing MxA promoter. The test is classed as functional. The following applies: 30 µM. (In general: In a reporter assay the amount or activity of a reporter protein is the signal.)

The target in test [7] is T4, Tyrosyl-tRNA synthetase, putative (Trypanosoma cruzi (strain CL Brener)) (UniProt Q4DSP6).
T4 sequence (whole entry): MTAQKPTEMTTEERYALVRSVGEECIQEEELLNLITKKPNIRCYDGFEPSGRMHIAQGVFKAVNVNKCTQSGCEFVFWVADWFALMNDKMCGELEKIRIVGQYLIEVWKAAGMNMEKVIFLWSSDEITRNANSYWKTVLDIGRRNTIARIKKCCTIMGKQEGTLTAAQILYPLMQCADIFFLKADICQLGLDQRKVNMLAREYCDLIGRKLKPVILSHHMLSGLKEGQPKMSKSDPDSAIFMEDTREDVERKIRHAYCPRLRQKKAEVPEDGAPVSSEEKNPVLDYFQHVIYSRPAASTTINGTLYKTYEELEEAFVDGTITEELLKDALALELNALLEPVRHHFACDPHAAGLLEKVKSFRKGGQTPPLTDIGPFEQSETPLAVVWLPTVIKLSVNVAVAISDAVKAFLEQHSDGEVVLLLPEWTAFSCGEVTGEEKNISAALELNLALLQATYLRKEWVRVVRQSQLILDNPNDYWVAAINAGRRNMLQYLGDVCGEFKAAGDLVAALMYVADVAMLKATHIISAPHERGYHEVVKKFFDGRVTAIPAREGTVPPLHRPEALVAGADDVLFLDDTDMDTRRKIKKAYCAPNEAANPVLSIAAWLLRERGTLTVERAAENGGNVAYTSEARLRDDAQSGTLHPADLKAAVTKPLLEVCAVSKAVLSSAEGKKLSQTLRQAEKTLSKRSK
The test can be described thus: Trypanosoma cruzi tyrosyl tRNA synthetase (TcYRS) _High Tyrosine SOP. Further: in the data most compounds retested in dose-response had high values. The test is classed as functional. The following applies: 30 µM.

Test [8] has as its target T4, Tyrosyl-tRNA synthetase, putative (Trypanosoma cruzi (strain CL Brener)). Put plainly: Trypanosoma cruzi tyrosyl tRNA synthetase (TcYRS) SOP. The test is classed as functional. The following applies: 30 µM.
For test [9], the target named is Chromo domain-containing protein 1 (Saccharomyces cerevisiae (strain ATCC 204508 / S288c) (Baker's yeast)) (UniProt P32657). Put plainly: ScCHD-1 Enzyme Inhibition Assay. Further: in the data most compounds retested in dose-response had high values. The test is classed as functional. The following applies: 30 µM.
Chain of Chromo domain-containing protein 1 (Saccharomyces cerevisiae (strain ATCC 204508 / S288c) (Baker's yeast)) (P32657 whole entry, the tested form may be a part): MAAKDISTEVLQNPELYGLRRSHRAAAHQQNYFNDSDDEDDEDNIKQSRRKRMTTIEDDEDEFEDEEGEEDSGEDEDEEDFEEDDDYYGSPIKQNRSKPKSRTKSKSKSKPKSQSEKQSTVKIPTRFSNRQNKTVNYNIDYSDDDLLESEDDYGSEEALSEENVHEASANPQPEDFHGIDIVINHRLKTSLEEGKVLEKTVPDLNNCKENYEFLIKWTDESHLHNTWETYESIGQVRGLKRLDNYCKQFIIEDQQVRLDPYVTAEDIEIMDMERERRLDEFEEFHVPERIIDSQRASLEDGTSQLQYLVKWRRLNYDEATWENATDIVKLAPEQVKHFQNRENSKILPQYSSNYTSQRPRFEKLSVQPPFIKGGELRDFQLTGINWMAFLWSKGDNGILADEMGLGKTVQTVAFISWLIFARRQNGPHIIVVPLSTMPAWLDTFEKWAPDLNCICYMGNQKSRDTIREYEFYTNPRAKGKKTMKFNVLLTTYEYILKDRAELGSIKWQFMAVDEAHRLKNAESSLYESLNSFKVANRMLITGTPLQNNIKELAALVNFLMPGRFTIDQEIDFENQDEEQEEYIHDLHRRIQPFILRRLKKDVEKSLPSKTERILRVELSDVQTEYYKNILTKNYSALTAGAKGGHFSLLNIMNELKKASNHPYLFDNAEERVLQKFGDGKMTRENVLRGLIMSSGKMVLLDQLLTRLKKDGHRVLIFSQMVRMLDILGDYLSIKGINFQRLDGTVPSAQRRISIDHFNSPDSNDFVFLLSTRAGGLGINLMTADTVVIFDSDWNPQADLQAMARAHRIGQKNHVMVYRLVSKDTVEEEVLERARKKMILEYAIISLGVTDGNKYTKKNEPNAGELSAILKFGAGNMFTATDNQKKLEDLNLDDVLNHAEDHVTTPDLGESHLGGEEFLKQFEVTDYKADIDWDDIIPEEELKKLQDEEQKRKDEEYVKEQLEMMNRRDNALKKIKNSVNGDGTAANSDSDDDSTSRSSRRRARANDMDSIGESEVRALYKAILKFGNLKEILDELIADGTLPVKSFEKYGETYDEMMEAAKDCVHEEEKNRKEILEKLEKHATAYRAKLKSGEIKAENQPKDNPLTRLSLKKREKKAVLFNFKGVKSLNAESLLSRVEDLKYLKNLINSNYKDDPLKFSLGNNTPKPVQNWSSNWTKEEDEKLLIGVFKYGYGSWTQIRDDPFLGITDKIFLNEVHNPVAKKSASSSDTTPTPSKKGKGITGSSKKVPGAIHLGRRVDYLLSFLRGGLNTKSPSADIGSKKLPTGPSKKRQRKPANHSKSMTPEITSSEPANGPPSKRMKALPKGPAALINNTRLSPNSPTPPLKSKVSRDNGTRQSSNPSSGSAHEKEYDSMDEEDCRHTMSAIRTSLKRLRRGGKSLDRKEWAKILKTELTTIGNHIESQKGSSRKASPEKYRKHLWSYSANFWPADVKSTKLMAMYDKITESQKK

For `COC(=O)Cn1cccc(S(=O)(=O)N2CCC(C)CC2)c1=O`, the Percent Effect is -2.33% in [1]; 20% in [2]; -5.59% in test [3]; -8.73% in test [4]; 2.75% with Trypanosoma cruzi; 92.1% in test [5]. For the same molecule, the Percent Effect is 14.8% in [6]; 15.8% in the test listed under Homo sapiens; 2.12% in test [7]; 10.3% in test [8]; -10.4% in test [9].

Consider `O=C(C1COCCO1)N1CCN(Cc2ccc3c(c2)CCO3)CC1` (stereo not given), for which the Percent Effect is -1.12% in test [1]; -5.26% in test [2]; -0.262% in test [3]; 5.55% in [4]; 1.21% in the test on Trypanosoma cruzi; -2.52% in test [5]. The Percent Effect in test [6] was -0.0846%; in the test filed under Homo sapiens it was -4.94%; in test [7] it was 3.45%; in [8] it was 3.7%; in test [9], -2.12%.

Turning to `COC(C(=O)N1CCCN(Cc2cscn2)CC1)c1ccccc1` (stereo not given), the Percent Effect is -0.131% in test [1]; 21.1% in [2]; -3.46% in [3]; -3.88% in [4]; 4.89% in the test on Trypanosoma cruzi; -5.36% in test [5]. For the same molecule, the Percent Effect in [6] is 23.2%; in the test filed under Homo sapiens, 6.84%; in test [7], 5.39%; in test [8], 24.4%; in [9] it was -9.91%.

On to `Cc1nn(C)c2c(=O)n(CC(=O)Nc3cc(Cl)cc(Cl)c3)nnc12`, for which the Percent Effect in test [1] was 0.37%; in [2] it was 12%; in [3] it was 0.0353%; in test [4] it was 1.72%; in the test with Trypanosoma cruzi it was -6.29%; in test [5] it was -1.58%. Also, the Percent Effect was 19.6% in test [6]; 12.4% in the test filed under Homo sapiens; 2.12% in test [7]; 10.3% in [8]; -8.24% in test [9].

`Cc1cc(F)ccc1CN1CCCC2(C1)OCCO2`: the Percent Effect in test [1] is -1.89%; in test [2], 2.7%; in [3] it was -1.85%; in test [4] it was -3.22%; with Trypanosoma cruzi, 0.391%; in test [5] it was 1.67%. Moreover, the Percent Effect in test [6] is 6.34%; in the test filed under Homo sapiens, 1.71%; in test [7] it was 2.97%; in [8], -3.66%; in [9] it was -3.73%.

Turning to `CCNC(=O)N(C)C(c1cccc(F)c1)c1ccccn1` (stereo not given), the Percent Effect in test [1] is -4.06%; in [2], 2.6%; in test [3] it was 8.62%; in test [4], 13%; in the test on Trypanosoma cruzi, 5.43%; in test [5], -2.49%. In addition, the Percent Effect in test [6] is 9.46%; in the test filed under Homo sapiens, 21.3%; in test [7], 7.77%; in test [8] it was 21.9%; in test [9], -6.09%.

Turning to `O=S(=O)(CCN1CCOC(Cn2cccn2)C1)C(F)(F)F` (stereo not given), the Percent Effect is -0.0845% in [1]; 24.1% in [2]; 13.4% in test [3]; -1.22% in test [4]; 2.97% with Trypanosoma cruzi; -1.5% in [5]. Besides, the Percent Effect in test [6] stood at 18.4%; in the test filed under Homo sapiens, 30.2%; in [7], 8.33%; in test [8], 12.7%; in [9], 61.7%.

Consider `Cc1cnc(CN(C)CC2CCCN2c2cccnn2)cn1` (stereo not given), for which the Percent Effect was 1.21% in test [1]; 15.6% in [2]; -9.07% in test [3]; -13.5% in [4]; 1.27% in the test on Trypanosoma cruzi; -5.26% in test [5]. The Percent Effect in test [6] was 17.1%; in the test listed under Homo sapiens, 4.87%; in test [7] it was 6.67%; in [8], 25.9%; in test [9], -25.4%.

Turning to `CCN(CC)CCNC(=O)c1cnc(C(C)(C)C)s1`, the Percent Effect in test [1] is -3.73%; in test [2], 0%; in test [3], 2.58%; in test [4] it was -11.2%; in the test on Trypanosoma cruzi, -3.64%; in [5], 2.88%. In addition, the Percent Effect in [6] is 8.21%; in the test listed under Homo sapiens, 0.408%; in [7], 0.493%; in test [8] it was -6.17%; in [9], -0.603%.

As to `CS(=O)(=O)NC[C@]12COC[C@H]1CN(CC1CCCC1)C2`, the Percent Effect was -4.19% in test [1]; 5.41% in [2]; 8.19% in test [3]; -4.23% in [4]; -4.79% with Trypanosoma cruzi; 1.59% in test [5]. Further, the Percent Effect in [6] came to 20.1%; in the test listed under Homo sapiens, 0.262%; in [7], 2.16%; in test [8], 7.69%; in test [9] it was 0.895%.
